# Measured values published in the supplement of paper PMC6555819.
# Legend:
# Assay in all cases: PBM binding z-score (relative to random genomic background probes); higher = stronger binding; sequences stand for … in GC…GCGATTGACAGCGTAGAATGAAGG
# [1] = tested on: RARb homodimer (NR concentration 270 nM)
# In short: (§1)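 Scanned fluorescence from custom Agilent 4×180K protein-binding microarrays was regression-normalized. Binding z-scores use random background probes as reference. Ligand-free nuclear receptor dimers were incubated on the arrays for 1 h and detected with antibodies against each partner (one per run).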
# [2] = tested on: RARg:RXRa (NR concentration 270 nM, RXRa partner concentration 90 nM)
# In short: as §1
# [3] = tested on: RARg homodimer (NR concentration 270 nM)
# In short: as §1
# [4] = tested on: RXRa DBDmut IVT, anti-RXR (DBD mutation: RXRa K156A/R161A, NR concentration 90 nM)
# In short: as §1
# [5] = tested on: RXRa homodimer (NR concentration 180 nM)
# In short: as §1
# [6] = tested on: THRa:RXRa (NR concentration 90 nM, RXRa partner concentration 90 nM)
# In short: as §1
# [7] = tested on: THRa homodimer (NR concentration 90 nM)
# In short: as §1
# [8] = tested on: VDR homodimer (NR concentration 270 nM)
# In short: as §1
sequence,measurement,setting,value
TCGAGTAGGTTAGTCGAGGCATTCAGCCAACATA,PBM binding z-score,[1],-0.449
same,PBM binding z-score,[2],-0.298
same,PBM binding z-score,[3],-0.249
same,PBM binding z-score,[4],-0.0873
same,PBM binding z-score,[5],-0.032
same,PBM binding z-score,[6],0.444
same,PBM binding z-score,[7],-0.612
same,PBM binding z-score,[8],-0.393
ACTTACCGGTCAACGAGGTTATAGCACGCGTATA,PBM binding z-score,[1],2.92
same,PBM binding z-score,[2],3.45
same,PBM binding z-score,[3],3.85
same,PBM binding z-score,[4],1.25
same,PBM binding z-score,[5],2.27
same,PBM binding z-score,[6],2.69
same,PBM binding z-score,[7],1.21
same,PBM binding z-score,[8],2.26
ATATGTAGGTTACCTCCGGGTCATTCAGGCTATG,PBM binding z-score,[1],3.04
same,PBM binding z-score,[2],4.19
same,PBM binding z-score,[3],2.43
same,PBM binding z-score,[4],0.792
same,PBM binding z-score,[5],3.8
same,PBM binding z-score,[6],3.78
same,PBM binding z-score,[7],2.66
same,PBM binding z-score,[8],2.02
CGAACTAGGTCATTGACAGTACAGTGAATAGTAA,PBM binding z-score,[1],2.62
same,PBM binding z-score,[2],3.89
same,PBM binding z-score,[3],4.03
same,PBM binding z-score,[4],2.62
same,PBM binding z-score,[5],2.48
same,PBM binding z-score,[6],2.48
same,PBM binding z-score,[7],0.979
same,PBM binding z-score,[8],0.986
CCTACTGGGCCATCAGGTCCTTGATATCAACGTT,PBM binding z-score,[1],0.0749
same,PBM binding z-score,[2],-0.0484
same,PBM binding z-score,[3],0.0919
same,PBM binding z-score,[4],-0.586
same,PBM binding z-score,[5],-0.412
same,PBM binding z-score,[6],0.183
same,PBM binding z-score,[7],0.322
same,PBM binding z-score,[8],0.000123
CCTACTGGGCCAGAGGTCATTGATTCCAATGCTC,PBM binding z-score,[1],4.02
same,PBM binding z-score,[2],4.51
same,PBM binding z-score,[3],3.89
same,PBM binding z-score,[4],1.52
same,PBM binding z-score,[5],4.88
same,PBM binding z-score,[6],3.22
same,PBM binding z-score,[7],1.09
same,PBM binding z-score,[8],3.61
CATACAGGATCAGCTAGGCCAGAGTAGGGACGGC,PBM binding z-score,[1],-0.0161
same,PBM binding z-score,[2],-0.112
same,PBM binding z-score,[3],0.213
same,PBM binding z-score,[4],-0.652
same,PBM binding z-score,[5],-0.0715
same,PBM binding z-score,[6],-0.122
same,PBM binding z-score,[7],0.03
same,PBM binding z-score,[8],0.0286
